The full list was thinned out, with hits kept by preference.
Cruzain noTriton = inhibitors of Trypanosoma cruzi cruzain without detergent; Potency, µM, for inactives: max response, negative = inhibition, hits mostly inhibitors; AID 1476; actives 2.3% (n = 200,000); purified cruzain, Z-FR-AMC fluorescence, no detergent;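 note: plate controls were enzyme without inhibitor for no effect and buffer without enzyme for full effect; nearly all actives have a fitted effect of over 40% in size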
Target sequence (P25779 123-467 limits assumed): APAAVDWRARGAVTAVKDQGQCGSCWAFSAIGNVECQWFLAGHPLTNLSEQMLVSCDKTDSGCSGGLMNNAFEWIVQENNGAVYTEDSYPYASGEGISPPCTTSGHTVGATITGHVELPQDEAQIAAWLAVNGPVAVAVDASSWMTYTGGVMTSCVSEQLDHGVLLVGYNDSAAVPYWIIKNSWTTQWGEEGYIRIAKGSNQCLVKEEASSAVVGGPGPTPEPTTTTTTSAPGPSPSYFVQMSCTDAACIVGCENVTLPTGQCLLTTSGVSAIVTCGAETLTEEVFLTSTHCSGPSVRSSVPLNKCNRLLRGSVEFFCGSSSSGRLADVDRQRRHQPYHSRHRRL
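Purified cruzain at 1.5 nM, pre-incubated 15 min with compound at room temperature in 100 mM sodium acetate pH 5.5, 5 mM DTT, 0.00005% Triton X-100. Reaction started with 2 uM Z-FR-AMC; AMC fluorescence increase over 60 s gives rate.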
NS1 inh = blocks influenza NS1 protein function; Potency, µM (highest dose often 46.1 µM), without a hit: at the highest dose activity, positive = more growth; actives 0.4% (n = 270,000); calls by dose curve; note: actives are rising curves; nearly all actives have a fitted effect of over 50% in size
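Growth recovery, yeast-based: influenza A NS1 expressed in S. cerevisiae causes slow growth, and suppressors are detected by OD600. The parent strain without NS1 is used as positive control.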
Cruzain inh Det = blocks cruzain activity in presence of Triton detergent | AID 1478 | actives 0.43% (n = 200,000) | Potency, µM, for inactives: max response, negative = inhibition, most hits filed as inhibitors | purified cruzain, Z-FR-AMC fluorescence, 0.01% Triton | P25779;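 note: plate controls were neutral wells for no effect and buffer without enzyme for full effect; nearly all actives have a fitted effect of over 40% in size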
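Sodium acetate buffer (100 mM, pH 5.5) containing 5 mM DTT and 0.01% Triton X-100 hosted 1.5 nM cruzain and test compound for 15 min at room temperature. Cleavage of 2 uM Z-FR-AMC was then tracked by fluorescence.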
Numbers without * were called inactive. Unless noted, calls come from the whole dose curve; as a rule, active = well fitted curve in the direction sought with a large enough effect; inconclusive = small, poorly fitted or top-dose-only effect, or another doubt; inactive = no such curve, though single readings can be large; an effect the other way counts as inactive or inconclusive. Potency is the fitted concentration of half-maximal effect.

How did COc1ccccc1NC(=O)CSc1nc(-c2ccc(C(C)(C)C)cc2)c(C#N)c(=O)[nH]1 do in these assays?
Cruzain noTriton: inconclusive; Cruzain inh Det: 25µM*

What do the screens show for `COC(=O)c1c(NC(=O)CN2CCC(C(N)=O)CC2)c2c(C)cccc2n1C`?
Cruzain noTriton: -2%; NS1 inh: inconclusive; Cruzain inh Det: -2%

Results for COc1cc(CCC(=O)OCC(=O)Nc2ccc(F)cc2F)cc(OC)c1OC ?
NS1 inh: -1%

How did Cc1c(F)cccc1NC(=O)C1CCCN1S(=O)(=O)c1ccc(F)cc1 (stereo not given) do in these assays?
Cruzain noTriton: -5%; Cruzain inh Det: -2%

What do the screens show for `COc1ccc(-c2cc(C(N)=O)nc(N3CCCCCC3)n2)cc1`?
Cruzain noTriton: 32µM*; NS1 inh: 5%; Cruzain inh Det: -4%

What do the screens show for `Cc1ccc(S(=O)(=O)n2ccc(-c3cccc(OCc4c(F)cccc4Cl)c3)n2)cc1`?
Cruzain noTriton: 7.9µM*; NS1 inh: 26%; Cruzain inh Det: 5%

Results for COc1ccccc1C1C2=C(N=c3s/c(=C/c4cccc(OCC(=O)O)c4)c(=O)n31)c1ccccc1CC2 (stereo not given) ?
Cruzain noTriton: inconclusive; NS1 inh: inconclusive; Cruzain inh Det: 28µM*

Results for COCCn1c(SCC(=O)Nc2ccc(Cl)c(S(=O)(=O)N(C)C)c2)nc2ccccc21 ?
Cruzain noTriton: 15%; NS1 inh: -3%; Cruzain inh Det: 3%

What do the screens show for `Cc1ccc(NC(=O)C2CC(=O)N/C(=N/N=C/c3ccco3)S2)cc1` (stereo not given)?
Cruzain noTriton: inconclusive; NS1 inh: -3%; Cruzain inh Det: -2%

What do the screens show for `CCc1ccc(NCc2cc3cc4c(cc3n(CC(=O)Nc3ccc(OC)cc3)c2=O)OCO4)cc1`?
Cruzain noTriton: 2%; Cruzain inh Det: -3%

Results for CCCc1nc2ccccc2c(=O)n1NC(=O)c1c(O)c2ccccc2n(C)c1=O ?
NS1 inh: 4%

What do the screens show for `COc1nc(Cl)nc(Cl)c1Cl` (tested in a mixture with another compound)?
Cruzain noTriton: -2%; NS1 inh: 5%; Cruzain inh Det: -5%

Results for COc1ccc(C2/C=C\CC(NC(=O)OCC3c4ccccc4-c4ccccc43)CC(=O)N2Cc2ccccc2F)cc1 (stereo not given) ?
Cruzain noTriton: 13µM*; Cruzain inh Det: 1%

What do the screens show for `COc1cc2c(cc1NC(=O)Cc1ccc(C)cc1)oc1ccccc12`?
Cruzain noTriton: 0%; NS1 inh: 12%; Cruzain inh Det: -10%

How did Cc1ccc(-c2c(C)n3c4c(=O)n(C)c(=O)n(C)c4nc3n2-c2cccc(O)c2)cc1 do in these assays?
Cruzain noTriton: -5%; Cruzain inh Det: 0%

What do the screens show for `CCOc1cc(/C=N/N=C(/N)c2nonc2N)cc(Br)c1OCc1ccc(Cl)cc1`?
Cruzain noTriton: 4µM*; NS1 inh: -1%; Cruzain inh Det: 2%

What do the screens show for `Fc1ccc(-c2ccc(CNCCSc3nnnn3-c3ccccc3)o2)cc1`?
Cruzain noTriton: -10%; Cruzain inh Det: 1%

How did Cc1ccccc1-c1nc(-c2ccc(NC(=O)c3cccs3)cc2)no1 do in these assays?
Cruzain noTriton: inconclusive; NS1 inh: -22%; Cruzain inh Det: 3%

What do the screens show for `COc1ccc(-c2noc(CSc3nc4sc(C)c(C)c4c(=O)n3-c3ccccc3)n2)cc1OC`?
Cruzain noTriton: -18%; NS1 inh: 2%; Cruzain inh Det: 0%

What do the screens show for `COc1ccc(-c2cc(-c3ccccc3)nc(SCC(=O)Nc3ncc(C)s3)c2C#N)cc1`?
Cruzain noTriton: 7.9µM*; NS1 inh: 24%; Cruzain inh Det: -5%

What do the screens show for `CCc1ccccc1Nc1nn2c(=O)c3ccc(C(=O)Nc4ccc(OC)cc4)cc3nc2s1`?
Cruzain noTriton: -20%; Cruzain inh Det: -2%

How did O=C(NCCc1ccc(Cl)cc1)c1ccc(CS(=O)Cc2cccc(Cl)c2)o1 (stereo not given) do in these assays?
Cruzain noTriton: inconclusive; Cruzain inh Det: -10%

What do the screens show for `CCOc1cccc(NC(=O)CSc2nc(C)c3c(c2C#N)CCCC3)c1`?
Cruzain noTriton: 7.9µM*; NS1 inh: -2%; Cruzain inh Det: 4%

How did O=C1CC(N(CCc2ccccc2)C(=S)Nc2cc(Cl)ccc2Cl)C(=O)N1c1c(Cl)cccc1Cl (stereo not given) do in these assays?
Cruzain noTriton: 13µM*; NS1 inh: inconclusive; Cruzain inh Det: 1%

How did COc1ccc(C(C(=O)NCc2ccccc2)N(C(=O)Cn2nnc3ccccc32)c2ccc(OC)cc2)cc1 (stereo not given) do in these assays?
Cruzain noTriton: -3%; Cruzain inh Det: -3%

Results for C=CCCCCCCCCCCCc1ccco1 ?
Cruzain noTriton: 7%; Cruzain inh Det: 2%

Results for N#CCC(=N)N1CCN(c2cccc(Cl)c2)CC1 ?
Cruzain noTriton: 13µM*; NS1 inh: 5%; Cruzain inh Det: 0%

How did CCCCNc1oc(-c2ccc(OC)cc2)nc1S(=O)(=O)c1ccccc1 do in these assays?
Cruzain noTriton: inconclusive; NS1 inh: -5%; Cruzain inh Det: 28µM*

Screening data (PubChem)
